Measured values published in the supplement of paper PMC10037445.
Whole data set: some 2,900 compounds, median “NF-kB SEAP reporter activity, fold change vs agonist alone” near 0.99, cut for the highest 2% near 2.6. The entries come from a sample that favours the highest values as a whole.

Assays:
RAW-Dual [1] = experiment: NF-kB SEAP reporter activity, fold change vs agonist alone; cytotoxicity flag (confluency mask): not cytotoxic; higher = enhanced NF-kB activity
Procedure, shortened: (§1)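 Supernatant from RAW-Dual macrophages was read after 20 hours for IRF by QuantiLuc luminescence and for NF-κB by QuantiBlue absorbance at 620 nm. The cells (50,000 cells/well in DMEM, 384-well plates, 37 °C, 5% CO2) had received 50 nL of library stock by pin tool and, 1 h later, a PRR agonist. Reporter activity is expressed relative to agonist-alone wells as fold change, and wells were flagged cytotoxic if IncuCyte confluency was under 70% of agonist controls in both mask sets.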

RAW-Dual [2] = experiment: NF-kB SEAP reporter activity, fold change vs agonist alone; higher = enhanced NF-kB activity; details: library stock concentration (final ~1000-fold dilution): 10 mM
Procedure, shortened: as §1

RAW-Dual [3] = experiment: NF-kB SEAP reporter activity, fold change vs agonist alone; cytotoxicity flag (confluency mask): cytotoxic (confluency <70% of control); higher = enhanced NF-kB activity
Procedure, shortened: as §1

[4] = agonist: ODN 1826 (TLR9) 0.5 ug/mL
[5] = agonist: Pam2CSK4 (TLR2/6) 0.1 ug/mL
[6] = agonist: Pam3CSK4 (TLR2/1) 0.1 ug/mL
[7] = cytotoxicity flag (confluency mask): not cytotoxic, agonist: Imiquimod (TLR7) […]
[8] = cytotoxicity flag (confluency mask): not cytotoxic, agonist: MPLA (TLR4) […]

## CC1OC(=O)C(C)C1CC(O)C(C)(O)C1CCC2(O)C3=CC(=O)C4CC(O)C(O)CC4(C)C3CCC12C (stereo not given) (library stock concentration (final ~1000-fold dilution): 10 mM)
RAW-Dual [1]; agonist: LPS (TLR4) 0.1 ug/mL
  NF-kB SEAP reporter activity: 1.18
RAW-Dual [1]; [4]
  NF-kB SEAP reporter activity: 1.02
RAW-Dual [1]; [5]
  NF-kB SEAP reporter activity: 1.16
RAW-Dual [1]; [6]
  NF-kB SEAP reporter activity: 1.23

## CCOc1cc(N)c([N+](=O)[O-])cc1C(=O)NC1CCN(CC2CC=CCC2)CC1.O=C(O)C(O)C(O)C(=O)O (stereo not given) (library stock concentration (final ~1000-fold dilution): 10 mM)
RAW-Dual [1]; agonist: LPS (TLR4) 0.1 ug/mL
  NF-kB SEAP reporter activity: 1.38
RAW-Dual [1]; [4]
  NF-kB SEAP reporter activity: 0.18
RAW-Dual [1]; [5]
  NF-kB SEAP reporter activity: 0.898
RAW-Dual [1]; [6]
  NF-kB SEAP reporter activity: 0.739

## CCOc1cc(N)c([N+](=O)[O-])cc1C(=O)NC1CCN(CC2CC=CCC2)CC1.O=C(O)C(O)C(O)C(=O)O (stereo not given)
RAW-Dual [2]; [7]
  NF-kB SEAP reporter activity: 1.28
RAW-Dual [2]; [8]
  NF-kB SEAP reporter activity: 1.03

## CCC(Nc1ncnc2[nH]cnc12)c1oc2ccccc2c(=O)c1-c1cccc(F)c1 (stereo not given)
RAW-Dual [2]; [7]
  NF-kB SEAP reporter activity: 0.582
RAW-Dual [2]; [8]
  NF-kB SEAP reporter activity: 0.924

## CCC(Nc1ncnc2[nH]cnc12)c1oc2ccccc2c(=O)c1-c1cccc(F)c1 (stereo not given) (library stock concentration (final ~1000-fold dilution): 10 mM)
RAW-Dual [1]; agonist: LPS (TLR4) 0.1 ug/mL
  NF-kB SEAP reporter activity: 0.907
RAW-Dual [1]; [4]
  NF-kB SEAP reporter activity: 0.718
RAW-Dual [1]; [5]
  NF-kB SEAP reporter activity: 0.443
RAW-Dual [1]; [6]
  NF-kB SEAP reporter activity: 0.61

## O=C(Oc1cccc(F)c1OC(=O)c1cccc(O)c1)c1cccc(O)c1
RAW-Dual [2]; cytotoxicity flag (confluency mask): cytotoxic (confluency <70% of control), agonist: Imiquimod (TLR7) […]
  NF-kB SEAP reporter activity: 0.964
RAW-Dual [2]; cytotoxicity flag (confluency mask): cytotoxic (confluency <70% of control), agonist: MPLA (TLR4) […]
  NF-kB SEAP reporter activity: 1.24

## O=C(Oc1cccc(F)c1OC(=O)c1cccc(O)c1)c1cccc(O)c1 (library stock concentration (final ~1000-fold dilution): 10 mM)
RAW-Dual [3]; agonist: LPS (TLR4) 0.1 ug/mL
  NF-kB SEAP reporter activity: 1.21
RAW-Dual [3]; [4]
  NF-kB SEAP reporter activity: 0.597
RAW-Dual [3]; [5]
  NF-kB SEAP reporter activity: 0.639
RAW-Dual [3]; [6]
  NF-kB SEAP reporter activity: 0.541

## CC(C)C(NC(=O)c1ccc2ccccc2n1)C(=O)NC(CC(=O)O)C(=O)COc1c(F)cccc1F (stereo not given)
RAW-Dual [2]; [7]
  NF-kB SEAP reporter activity: 1.01
RAW-Dual [2]; [8]
  NF-kB SEAP reporter activity: 1.14

## CC(C)C(NC(=O)c1ccc2ccccc2n1)C(=O)NC(CC(=O)O)C(=O)COc1c(F)cccc1F (stereo not given) (library stock concentration (final ~1000-fold dilution): 10 mM)
RAW-Dual [1]; agonist: LPS (TLR4) 0.1 ug/mL
  NF-kB SEAP reporter activity: 1.05
RAW-Dual [1]; [4]
  NF-kB SEAP reporter activity: 1.05
RAW-Dual [1]; [5]
  NF-kB SEAP reporter activity: 1.03
RAW-Dual [1]; [6]
  NF-kB SEAP reporter activity: 1.26

## CC12CCC3C(CCC4C(C)(C(=O)O)CCCC34C)(CC1=O)C2 (stereo not given) (library stock concentration (final ~1000-fold dilution): 10 mM)
RAW-Dual [1]; agonist: LPS (TLR4) 0.1 ug/mL
  NF-kB SEAP reporter activity: 1.41
RAW-Dual [1]; [4]
  NF-kB SEAP reporter activity: 1.11
RAW-Dual [1]; [5]
  NF-kB SEAP reporter activity: 1.13
RAW-Dual [1]; [6]
  NF-kB SEAP reporter activity: 1.02

## CC12CCC3C(CCC4C(C)(C(=O)O)CCCC34C)(CC1=O)C2 (stereo not given)
RAW-Dual [2]; [7]
  NF-kB SEAP reporter activity: 0.95
RAW-Dual [2]; [8]
  NF-kB SEAP reporter activity: 1.14

## O=C1OC(=O)C2C3CCC(O3)C12 (stereo not given) (library stock concentration (final ~1000-fold dilution): 10 mM)
RAW-Dual [1]; agonist: LPS (TLR4) 0.1 ug/mL
  NF-kB SEAP reporter activity: 3.23
RAW-Dual [1]; [4]
  NF-kB SEAP reporter activity: 2
RAW-Dual [1]; [5]
  NF-kB SEAP reporter activity: 1.84
RAW-Dual [1]; [6]
  NF-kB SEAP reporter activity: 1.76

## O=C1OC(=O)C2C3CCC(O3)C12 (stereo not given)
RAW-Dual [2]; [7]
  NF-kB SEAP reporter activity: 1.93
RAW-Dual [2]; [8]
  NF-kB SEAP reporter activity: 2.03

## CC(C)(C)NC(=O)C1CN(Cc2cccnc2)CCN1CC(O)CC(Cc1ccccc1)C(=O)NC1c2ccccc2CC1O.O=S(=O)(O)O (stereo not given)
RAW-Dual [2]; [7]
  NF-kB SEAP reporter activity: 1.07
RAW-Dual [2]; [8]
  NF-kB SEAP reporter activity: 1.21

## CS(=O)(=O)O.Cc1c(O)cccc1C(=O)NC(CSc1ccccc1)C(O)CN1CC2CCCCC2CC1C(=O)NC(C)(C)C (stereo not given)
RAW-Dual [2]; [7]
  NF-kB SEAP reporter activity: 2.13
RAW-Dual [2]; [8]
  NF-kB SEAP reporter activity: 2.22

## CC(C)(C)NC(=O)C1CN(Cc2cccnc2)CCN1CC(O)CC(Cc1ccccc1)C(=O)NC1c2ccccc2CC1O.O=S(=O)(O)O (stereo not given) (library stock concentration (final ~1000-fold dilution): 10 mM)
RAW-Dual [1]; agonist: LPS (TLR4) 0.1 ug/mL
  NF-kB SEAP reporter activity: 1.3
RAW-Dual [1]; [4]
  NF-kB SEAP reporter activity: 1.15
RAW-Dual [1]; [5]
  NF-kB SEAP reporter activity: 1.2
RAW-Dual [1]; [6]
  NF-kB SEAP reporter activity: 1.34

## CS(=O)(=O)O.Cc1c(O)cccc1C(=O)NC(CSc1ccccc1)C(O)CN1CC2CCCCC2CC1C(=O)NC(C)(C)C (stereo not given) (library stock concentration (final ~1000-fold dilution): 10 mM)
RAW-Dual [1]; agonist: LPS (TLR4) 0.1 ug/mL
  NF-kB SEAP reporter activity: 4.08
RAW-Dual [1]; [4]
  NF-kB SEAP reporter activity: 1.02
RAW-Dual [1]; [5]
  NF-kB SEAP reporter activity: 0.418
RAW-Dual [1]; [6]
  NF-kB SEAP reporter activity: 0.656

## C=C(C)C(=O)Nc1cccc(-c2ncnc3[nH]cc(C(=O)OCC)c23)c1 (library stock concentration (final ~1000-fold dilution): 10 mM)
RAW-Dual [1]; agonist: LPS (TLR4) 0.1 ug/mL
  NF-kB SEAP reporter activity: 1.36
RAW-Dual [1]; [4]
  NF-kB SEAP reporter activity: 1.14
RAW-Dual [1]; [5]
  NF-kB SEAP reporter activity: 1.44
RAW-Dual [1]; [6]
  NF-kB SEAP reporter activity: 1.27

## C=C(C)C(=O)Nc1cccc(-c2ncnc3[nH]cc(C(=O)OCC)c23)c1
RAW-Dual [2]; [7]
  NF-kB SEAP reporter activity: 1.01
RAW-Dual [2]; [8]
  NF-kB SEAP reporter activity: 1.18

## C=C1C(=O)OC2/C=C(\C)CC/C=C(\C)CCC12 (stereo not given)
RAW-Dual [2]; [7]
  NF-kB SEAP reporter activity: 0.262
RAW-Dual [2]; [8]
  NF-kB SEAP reporter activity: 0.198

## C=C1C(=O)OC2/C=C(\C)CC/C=C(\C)CCC12 (stereo not given) (library stock concentration (final ~1000-fold dilution): 10 mM)
RAW-Dual [1]; agonist: LPS (TLR4) 0.1 ug/mL
  NF-kB SEAP reporter activity: 0.231
RAW-Dual [1]; [4]
  NF-kB SEAP reporter activity: 0.213
RAW-Dual [1]; [5]
  NF-kB SEAP reporter activity: 0.153
RAW-Dual [1]; [6]
  NF-kB SEAP reporter activity: 0.197

## CC(=O)ON=C1C(c2c(O)[nH]c3cc(Br)ccc23)=Nc2ccccc21
RAW-Dual [2]; [7]
  NF-kB SEAP reporter activity: 1.07
RAW-Dual [2]; [8]
  NF-kB SEAP reporter activity: 1.48

## CC(=O)ON=C1C(c2c(O)[nH]c3cc(Br)ccc23)=Nc2ccccc21 (library stock concentration (final ~1000-fold dilution): 10 mM)
RAW-Dual [1]; agonist: LPS (TLR4) 0.1 ug/mL
  NF-kB SEAP reporter activity: 3.28
RAW-Dual [1]; [4]
  NF-kB SEAP reporter activity: 1.19
RAW-Dual [1]; [5]
  NF-kB SEAP reporter activity: 1.55
RAW-Dual [1]; [6]
  NF-kB SEAP reporter activity: 1.41

## CCN(CC)CCOC(=O)C(Cc1cccc2ccccc12)CC1CCCO1.O=C(O)C(=O)O (stereo not given) (library stock concentration (final ~1000-fold dilution): 10 mM)
RAW-Dual [1]; agonist: LPS (TLR4) 0.1 ug/mL
  NF-kB SEAP reporter activity: 1.08
RAW-Dual [1]; [4]
  NF-kB SEAP reporter activity: 0.731
RAW-Dual [1]; [5]
  NF-kB SEAP reporter activity: 0.761
RAW-Dual [1]; [6]
  NF-kB SEAP reporter activity: 1.01

## CCN(CC)CCOC(=O)C(Cc1cccc2ccccc12)CC1CCCO1.O=C(O)C(=O)O (stereo not given)
RAW-Dual [2]; [8]
  NF-kB SEAP reporter activity: 0.821
